Assay outcomes deposited in PubChem BioAssay by National Center for Advancing Translational Sciences (NCATS).
LASV entry inh: blocks Lassa virus binding to or entry into cells | Lassa virus pseudotype entry inhibition, cell reporter | AID 540256 | 300,000 tested, 1.2% active | Potency, µM (titrated, usually from 37.9 µM), without a hit: at the highest dose activity change, negative = inhibition, usual class: inhibitors; calls by dose curve; tested in HEK293 cells; note: potency is the fitted concentration of half-maximal effect; nearly all actives have a fitted effect of over 50% in size
Vaccinia mCherry: inhibitors of vaccinia virus infection (mCherry reporter signal) | 310,000 tested, 0.63% active | Potency, µM (highest dose often 36.5 µM), for inactives: at the highest dose activity change, negative = inhibition, hits mostly inhibitors | Vaccinia virus mCherry reporter infection, fluorescence; calls by dose curve; tested in A549 cells; note: potency is the fitted concentration of half-maximal effect; nearly all actives have a fitted effect of over 35% in size
VACV Venus inh: vaccinia inhibition (Venus reporter) | Potency, µM (titrated, usually from 36.5 µM), for the others: at the highest dose activity change, negative = inhibition, actives largely listed as inhibitors | 330,000 tested, 0.46% active | Vaccinia virus Venus reporter expression, fluorescence; calls by dose curve; tested in A549 cells; note: potency is the fitted concentration of half-maximal effect; nearly all actives have a fitted effect of over 30% in size
Marburg entry inh: inhibitors of Marburg virus binding or cell entry; Marburg virus pseudotyped entry inhibition, cell reporter; Potency, µM (titrated, usually from 37.8 µM), for inactives: top-dose activity change, negative = inhibition, actives largely listed as inhibitors; 300,000 tested, 1.8% active; calls by dose curve; tested in HEK293 cells; note: potency is the fitted concentration of half-maximal effect
HCMV antiviral: inhibitors of human cytomegalovirus; HFF cells, HCMV-luciferase reporter, 72 h; hits give low values; activity change, negative = inhibition, % at 57.5 µM; 410,000 tested, 4.5% active; in the data active = activity change below about -60%; inconclusive = no clear call, values can overlap the other calls; inactive = above about -39%
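Two-dose cell screen: HFF monolayers treated with compounds and infected with luciferase-expressing HCMV at 1 PFU/cell, 72 h at 37C, then lysed for luciferase measurement.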
HCV inhibitor: inhibitors of hepatitis C virus infection; Huh7.5.1 HCVcc-Cre infection, luciferase reporter, 44 h; Potency, µM (top dose mostly 41.8 µM), for the others: at the highest dose activity change, negative = inhibition, actives largely listed as inhibitors; 340,000 tested, 3.4% active; active = well fitted inhibition curve with a large enough effect; inconclusive = small, poorly fitted or top-dose-only effect, or another doubt; inactive = no such curve, though single readings can be large or run the other way; note: potency is the fitted concentration of half-maximal effect
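HCVcc-Cre virus at an moi near 0.5 was added right after compound to cells cultured 4 h from seeding (1,000 cells/well). Luciferase activity was determined 44 h later, 15 min after substrate addition at RT.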
* = called active by the depositor; i = inactive; ? = inconclusive; / = no result shown; [ ] = another dose, or the depositor's remark. An excerpt weighted towards active compounds, which were near 7.8% of everything screened. % is set by controls: 0 for no effect and ±100 for the full control effect.

SMILES	LASV entry inh	Vaccinia mCherry	VACV Venus inh	Marburg entry inh	HCMV antiviral	HCV inhibitor
COc1ccccc1CC(=O)N1CCN(c2cccc(C(F)(F)F)c2)CC1	?	?	-23.9%	?	-69.5*	?
CCCNCC(O)COc1ccccc1C(=O)CCc1ccccc1 (centres undefined)	?	-19.9%	-13.6%	9.2µM*	28.1	-17.0%[8.37 µM]
COc1ccc(-c2cc(C(=O)Nc3ccc(C)cc3)no2)cc1	0.0%	i	-8.0%	9.1%	42.5	23.0%
O=C(COC(=O)/C=C/c1ccc2c(c1)OCO2)NCc1ccc(F)cc1	/	i	-11.9%	/	-63.6*	/
COc1ccc(-c2cc(C)no2)cc1S(=O)(=O)N1CCN(c2ccccn2)CC1	?	-4.0%	-19.2%	?	-18.2	12.6µM*
CN(C)c1ccc(/C=C/c2cc[n+](C)cc2)cc1	?	86.4%	i	?	-100.9*	1.78µM*
Cc1nn(C)c(C)c1NS(=O)(=O)c1ccc(N2CCCC2=O)cc1	?	?	-29.8%	?	-62.0*	?
CN(C)c1nc(OCCNC(=O)Nc2ccccc2)nc(N2CCCCC2)n1	-16.8%	-7.5%	-5.0%	-17.1%	-28.0	11.2µM*
CCCN1C(=O)c2ccccc2NC1c1ccc(Cl)c(Cl)c1 (centres undefined)	/	/	/	/	-14.3	?
C=CCN=c1scc(-c2ccc3c(c2)NC(=O)CO3)n1/N=C(\C)c1ccccn1	?	?	?	?	-95.0*	?
CCOc1ccc(NC(=O)CN2C(=O)C(c3ccccc3)=NC23CCCCCC3)cc1	19.0%[46.1 µM]	-1.6%	-10.9%	?	18.5	/
COc1ccccc1OCC(=O)N/N=C/c1cccc2cccnc12	-18.2%	?	-30.0%	-28.2%	-4.3	10.1%
O=C1NC2C(=CC(O)C(O)C2O)c2cc3c(cc21)OCO3 (centres undefined)	1µM*	?	1µM*	?	-77.5*	0.562µM*
O=C(Nc1cc2c(cc1C(=O)c1cccc(Br)c1)OCCO2)c1ccccc1F	-7.1%[46.1 µM]	-25.3%	-19.7%	17.3%[46.1 µM]	-23.9	/
CC(=O)OCC1(C)CN(c2ccccc2)N(C(C)=O)C1=O (centres undefined)	/	/	/	/	?	-8.8%
COc1ccc(-c2cn3c(n2)CCC3)cc1	-24.3%	-16.9%	-11.0%	-26.9%	44.4	-5.2%
Cc1cccc(N2CCN(C(=O)c3ccc(S(=O)(=O)N(C)c4ccccc4)cc3)CC2)c1C	4.47µM*	?	?	?	?	?
Nc1[nH]n2c(=O)c3c(nc2c1N=Nc1ccc(Cl)cc1)CCCC3	9.6%	/	-18.4%	1.9%[46.1 µM]	-95.3*	13.8%
COc1ccc(CNc2nc3ccccc3n2CCN2CCCCC2)cc1	-9.5%[46.1 µM]	-3.2%	-0.3%	?	-6.8	-19.9%
Nc1nc(Sc2ccc([N+](=O)[O-])c3nonc23)c2[nH]cnc2n1	?	?	140.8%	?	-85.0*	2.82µM*
Cc1ccc(NC(=O)CNc2cccc(S(=O)(=O)N3CCCCC3)c2)cc1F	-21.0%	?	-18.8%	?	-35.1	?
COc1ccc(/C(C)=N/NC(=O)CNC(=O)/C=C\c2ccccc2)c(OC)c1	/	/	/	/	-85.9*	17.8%
CC1CCCCN1CCNC(=O)c1ccc2c(=O)n(Cc3ccc(Cl)cc3)c(=S)[nH]c2c1 (centres undefined)	?	-14.4%	?	?	-27.3	2.24µM*
COc1ccc(NC(=O)NCCCN2CCN(c3cc(C)ccc3C)CC2)cc1	/	?	-16.4%	/	-39.6	10µM*
COc1ccc(-c2cc(=O)oc3c(C)c(OC(C)C(=O)Nc4ccc(CN5CCOCC5)cc4)ccc23)cc1 (centres undefined)	/	/	/	/	?	12.6µM*
SMILES	LASV entry inh	Vaccinia mCherry	VACV Venus inh	Marburg entry inh	HCMV antiviral	HCV inhibitor
CCOC(=O)/C=C/C(=O)Nc1ccccc1-c1ccccc1NC(=O)/C=C/C(=O)OCC	12.6µM*	-8.4%	-14.4%	?	-98.0*	12.6µM*
CN(C)c1ccc(N=Nc2ccc(C(=O)O)cc2)cc1	7.08µM*	i	-9.0%	2.82µM*	-15.3	16.1%
CNC(=O)c1ccsc1NC(=O)c1sc2ccccc2c1Cl	1.8%	7.6%	-3.6%	?	149.0	11.2µM*
Cc1cc(NC(=O)c2ccccc2F)n(-c2nc3ccccc3[nH]2)n1	0.0%	/	/	-19.5%	0.2	?
COc1ccc(CCNC(=O)c2c([S-])n(-c3ccc(C)cc3)c3cccc[n+]23)cc1	?	-17.9%	-13.2%	?	?	11.2µM*
Cc1cc(C)c(CN2CCN(CCCn3ccc(NC(=O)OCc4ccccc4)nc3=O)CC2)c(C)c1	/	?	?	/	-26.6	7.94µM*
COc1cccc(CNC(=O)CN2C(=O)N(c3cccc(Cl)c3)S(=O)(=O)c3ccccc32)c1OC	-2.7%[46.1 µM]	-19.3%	-12.0%	/	?	/
Cc1cc(C)c2oc(-c3cccc(NC(=O)COc4ccc([N+](=O)[O-])cc4)c3)nc2c1	?	-6.4%[7.34 µM]	-10.2%[7.34 µM]	6.4%[46.1 µM]	28.6	/
COc1ccc(CN(C)Cc2nc3scc(-c4ccccc4)c3c(=O)[nH]2)cc1OC	-19.1%	-20.0%	-21.1%	?	-60.1*	-13.0%
CCOc1ccc(N(C(=O)c2snc(C(N)=O)c2N)C(C(=O)NCC2CCCO2)c2ccco2)cc1 (centres undefined)	?	-8.1%	-3.9%	12.6µM*	-36.2	-20.2%
O=C(NC1CCCCC1)C(c1ccccc1F)N(C(=O)c1csnn1)C1CCCC1 (centres undefined)	-4.0%[46.1 µM]	-24.3%	1.5%	?	-60.2*	4.3%
CC(=O)Nc1ccc2nc(SCC(=O)Nc3ccc(N4CCOCC4)c(Cl)c3)sc2c1	-15.6%	/	/	-1.6%	-36.0	?
CCCN(C(=O)NCc1noc2ccc(C)cc12)c1ccc(Cl)c(Cl)c1	3.9%[46.1 µM]	5.0%	-1.0%	/	-13.9	/
CCOc1ccc(-c2ccc(/C=C3/C(=N)N4C(C)=CSC4=NC3=O)o2)c([N+](=O)[O-])c1	6.4%	-23.5%	-1.4%	?	72.4	-10.2%
Cc1nc2ccccc2c(=O)n1/N=C/c1cc(Br)ccc1O	-20.8%[46.1 µM]	?	-24.9%	?	22.7	?
